Measurements published in PubChem BioAssay AID720690 (Broad Institute, 2013).
Entries with a potency or affinity are not part of this list. The source made the active and inactive calls.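 Rule for the calls: active = every repeat run showing a signal drop whose fitted half-maximal concentration is at most twice the top tested concentration; inconclusive = repeat runs disagree, or flat partial drop, or poor fit; inactive = the rest.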

experiment: general mammalian cell viability loss – activator set, cherry-pick, cytotoxicity control for miR-122 modulator project, dose response (AID 720690); conditions: HEK293T viability, CellTiter-Glo luminescence, 48 h; series mostly up to 26 µM

Row | Compound | outcome
1 | COCC(=O)N(C[C@H]1[C@H](c2ccccc2)[C@H](CO)N1C(=O)NC(C)C)C(C)C | inactive
2 | Cc1noc(C)c1NC(=O)Nc1ccc2c(c1)C(=O)N(C)[C@@H]1CC[C@H](CC(=O)N[C@H]3CCN(Cc4ccccc4)C3)O[C@H]1CO2 | inactive
3 | C/C=C/c1ccc([C@@H]2[C@@H](CO)N[C@@H]2CN(CC)C(=O)CN2CCOCC2)cc1 | inactive
4 | CNC(=O)C[C@@H]1CC[C@H]2[C@@H](COc3ccc(NC(=O)NC(C)C)cc3C(=O)N2C)O1 | inactive
5 | CO[C@H]1CN(C)C(=O)c2cc(NC(=O)c3ccccc3F)ccc2OC[C@@H](C)N(C)C[C@@H]1C | inactive
6 | COc1ccc(-c2ccc3c(c2)O[C@H](CN(C)C(=O)Nc2ccccc2F)[C@H](C)CN([C@@H](C)CO)S3(=O)=O)cc1 | inactive
7 | CCN(C[C@@H]1[C@@H](c2ccccc2)[C@@H](CO)N1S(C)(=O)=O)C(=O)C1CC1 | inactive
8 | CO[C@H]1CN(C)C(=O)c2cc(NC(C)=O)ccc2OC[C@@H](C)N(C(=O)CC2CC2)C[C@H]1C | inactive
9 | CN(C)CCCN(C(=O)CCc1ccccc1)c1nc2ccc(Br)cc2s1 | inactive
10 | CN1C(=O)c2cc(NC(=O)c3ccc4c(c3)OCO4)ccc2OC[C@H]2O[C@@H](CC(=O)O)CC[C@@H]21 | inactive
11 | O=C(CN1CCN(c2nc(-c3ccccc3)cs2)CC1)Nc1ccc2c(c1)OCO2 | inactive
12 | C[C@@H]1CN([C@H](C)CO)S(=O)(=O)c2ccc(C3=CCCC3)cc2O[C@@H]1CN(C)C(=O)c1ccc(F)cc1 | inactive
13 | COCCN(C[C@H]1[C@H](c2ccccc2)[C@@H](CO)N1C(=O)C1CCC1)C(C)=O | inactive
14 | CCN(C[C@H]1N[C@@H](CO)[C@@H]1c1ccc(C2=CCCC2)cc1)C(=O)c1cccnc1 | inactive
15 | CC(C)C(=O)Nc1ccc2c(c1)C(=O)N(C)[C@@H]1CC[C@@H](CC(=O)N[C@H](C)c3ccccc3)O[C@@H]1CO2 | inactive
16 | CCOC(=O)CSc1nnnn1-c1cccc2ccccc12 | inactive
17 | Cc1cc(C)c2c(c1)/C(=C/C(=O)c1ccc(Br)s1)C(=O)N2 | inactive
18 | Fc1ccc(CN2CCN(c3ncnc4scc(-c5ccc(F)cc5)c34)CC2)cc1 | inactive
19 | COc1ccc(NC(=O)Cn2nnc(C(=O)NCc3ccccc3OC)c2N)cc1Cl | inactive
20 | CCNC(=O)C[C@@H]1CC[C@@H]2[C@H](COc3ccc(NC(=O)Nc4cccc(Cl)c4)cc3C(=O)N2C)O1 | inactive

Row | Compound | outcome
21 | Clc1ccc(CSc2nnc(-c3ccncc3)o2)c(Cl)c1 | inactive
22 | CCNC(=O)Nc1ccc2c(c1)C(=O)N(C)[C@H]1CC[C@H](CC(=O)Nc3ccccc3F)O[C@@H]1CO2 | inactive
23 | C[C@@H]1CN([C@H](C)CO)S(=O)(=O)c2ccc(C3=CCCC3)cc2O[C@@H]1CN(C)C(=O)c1cnccn1 | inactive
24 | CNC(=O)C[C@H]1CC[C@H]2[C@H](COc3ccc(NC(=O)c4cccc(OC)c4)cc3C(=O)N2C)O1 | inactive
25 | CCCNC(=O)C[C@H]1CC[C@@H]2[C@H](COc3ccc(NC(=O)c4cc(F)cc(F)c4)cc3C(=O)N2C)O1 | inactive
26 | CO[C@@H]1CN(C)C(=O)c2ccc(NS(=O)(=O)c3ccc(C)cc3)cc2OC[C@@H](C)N(C(=O)NC(C)C)C[C@H]1C | inactive
27 | COC(=O)C[C@H]1CC[C@H]2[C@H](COc3ccc(NC(=O)NC(C)C)cc3C(=O)N2C)O1 | inactive
28 | COc1nnc(-c2ccc(N3CCOCC3)c(NC(=O)c3ccccc3)c2)c2ccccc12 | inactive
29 | C/C=C/c1ccc2c(c1)O[C@H](CN(C)C(=O)c1cnccn1)[C@H](C)CN([C@@H](C)CO)S2(=O)=O | inactive
30 | O=C(N[C@H]1CC[C@H](CCn2cc(C3(O)CCCC3)nn2)O[C@H]1CO)c1ccccc1F | inactive
31 | Cc1ccc(-c2ccc3c(c2)O[C@H](CN(C)Cc2cncnc2)[C@H](C)CN([C@@H](C)CO)S3(=O)=O)cc1 | inactive
32 | CC(C)C(=O)Nc1ccc2c(c1)C(=O)N(C)[C@@H]1CC[C@H](CC(=O)NCC3CC3)O[C@H]1CO2 | inactive
33 | COCCN(C[C@H]1[C@@H](c2ccccc2)[C@H](CO)N1C(=O)C1CCC1)C(C)=O | inactive
34 | COc1ccc(C(=O)N2C[C@H]3[C@@H](c4ccccc42)[C@@H](CO)N3C(=O)Cc2ccccn2)cc1 | inactive
35 | O=C(NC[C@H]1[C@H](c2ccccc2)[C@@H](CO)N1Cc1ccccn1)C1CC1 | inactive
36 | O=C(NC[C@H]1N[C@H](CO)[C@@H]1c1ccc(-c2ccccc2F)cc1)c1ccccc1 | inactive
37 | CN1C(=O)c2cc(NC(=O)Cc3ccccc3)ccc2OC[C@H]2O[C@@H](CC(=O)NC3CCC3)CC[C@H]21 | inactive
38 | O=C(c1ccc(CNc2c(NC3CCCCC3)c(=O)c2=O)cc1)N1CCc2ccccc21 | inactive
39 | CNC(=O)C[C@@H]1CC[C@H]2[C@@H](COc3ccc(NC(=O)C(C)C)cc3C(=O)N2C)O1 | inactive
40 | CC(C)NC(=O)N1C[C@@H]2[C@H](c3ccccc31)[C@H](CO)N2Cc1ccccc1 | inactive
